# Screens (PubChem)
# Only some compounds are listed: those with a hit (about 2.8% of all), similar ones and a draw of the others.
# PI5P4Ka inh: PI5P4K alpha (human) kinase inhibition; P48426; PI5P4Kalpha enzyme, ADP-Glo luminescence, 60 min; stronger effect = lower value; max response, %; hit rate 1.2% among 330,000; AID 652105; active means max response of -50% or lower; inconclusive means between -30% and -50%; inactive means -30% or higher; further: value at the top dose of about 77 µM; on the % scale 0 is the no-effect control and ±100 the full control effect
#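 Quantitative HTS of the MLSMR library against PI5P4Kalpha with substrate. ATP added last at 5 microM final; room temperature, 60 minutes. Remaining ATP depleted, ADP converted and read as luminescence.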
# Pol iota inh: blocks human DNA polymerase iota activity; Q9UNA4; Pol iota fluorescent replication assay, 10 min; Potency, µM (titrated, usually from 115 µM), inactives show at the top dose activity, negative = inhibition, hits mostly inhibitors; hit rate 1% among 390,000; further: potency means the concentration at half of the fitted maximal effect
#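 Pol iota at 10 nM preincubated 15 min with compounds at room temperature; reaction started with fluorescent substrate, 50 nM final. Fluorescence read kinetically at 0 and 10 min; buffer-only wells as negative control.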
# WRN inhibitor: inhibitors of human WRN helicase; Q14191; WRN helicase unwinding, fluorescent forked duplex, kinetic; Potency, µM (titrated, usually from 114 µM), for the others: at the top dose activity change, negative = inhibition, usual class: inhibitors; hit rate 0.46% among 360,000; AID 651768; further: potency means the concentration at half of the fitted maximal effect; on the % scale 0 is the no-effect control and ±100 the full control effect; nearly all actives have a fitted effect of over 55% in size
#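 Fluorescence dequenching readout, ex 525 nm/em 598 nm, kinetic mode: forked duplex DNA (100 nM final) with adjacent fluorophore and quencher unwound by WRN (20 nM final) with 2 mM ATP. Compound preincubation 15 min, room temperature.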
# POLH inh: inhibitors of human DNA polymerase eta; recombinant Pol eta, fluorescent DNA replication assay; Potency, µM (doses to about 114 µM), for the others: at the top dose activity change, negative = inhibition, most hits filed as inhibitors; hit rate 1.2% among 390,000; further: potency means the concentration at half of the fitted maximal effect; on the % scale 0 is the no-effect control and ±100 the full control effect
#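 Pol eta at 10 nM preincubated with compounds 15 min at room temperature; reaction started with fluorescent substrate (50 nM final) and read kinetically at 0 and 10 min.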
# POLB inh: DNA polymerase beta (human) inhibition. P06746. Pol beta primer extension/strand displacement, fluorescence kinetic. Potency, µM (top dose mostly 114 µM), without a hit: top-dose activity change, negative = inhibition, actives largely listed as inhibitors. hit rate 1.3% among 340,000; further: potency means the concentration at half of the fitted maximal effect; on the % scale 0 is the no-effect control and ±100 the full control effect
#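 Pol beta (10 nM) and compounds were preincubated 15 min at room temperature, then 50 nM substrate (final) started primer extension/strand displacement. Reads were taken at 0 and 10 min; concentration-response data were fitted to a four-parameter Hill equation.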
# POLK inh: DNA polymerase kappa (human) inhibition; Q9UBT6; purified Pol kappa, fluorescent DNA synthesis assay, 10 min; Potency, µM (highest dose often 107 µM), for inactives: at the highest dose activity, negative = inhibition, usual class: inhibitors; hit rate 0.53% among 400,000; AID 588579; further: potency means the concentration at half of the fitted maximal effect; on the % scale 0 is the no-effect control and ±100 the full control effect
# Target sequence (Q9UBT6 whole entry, looked up): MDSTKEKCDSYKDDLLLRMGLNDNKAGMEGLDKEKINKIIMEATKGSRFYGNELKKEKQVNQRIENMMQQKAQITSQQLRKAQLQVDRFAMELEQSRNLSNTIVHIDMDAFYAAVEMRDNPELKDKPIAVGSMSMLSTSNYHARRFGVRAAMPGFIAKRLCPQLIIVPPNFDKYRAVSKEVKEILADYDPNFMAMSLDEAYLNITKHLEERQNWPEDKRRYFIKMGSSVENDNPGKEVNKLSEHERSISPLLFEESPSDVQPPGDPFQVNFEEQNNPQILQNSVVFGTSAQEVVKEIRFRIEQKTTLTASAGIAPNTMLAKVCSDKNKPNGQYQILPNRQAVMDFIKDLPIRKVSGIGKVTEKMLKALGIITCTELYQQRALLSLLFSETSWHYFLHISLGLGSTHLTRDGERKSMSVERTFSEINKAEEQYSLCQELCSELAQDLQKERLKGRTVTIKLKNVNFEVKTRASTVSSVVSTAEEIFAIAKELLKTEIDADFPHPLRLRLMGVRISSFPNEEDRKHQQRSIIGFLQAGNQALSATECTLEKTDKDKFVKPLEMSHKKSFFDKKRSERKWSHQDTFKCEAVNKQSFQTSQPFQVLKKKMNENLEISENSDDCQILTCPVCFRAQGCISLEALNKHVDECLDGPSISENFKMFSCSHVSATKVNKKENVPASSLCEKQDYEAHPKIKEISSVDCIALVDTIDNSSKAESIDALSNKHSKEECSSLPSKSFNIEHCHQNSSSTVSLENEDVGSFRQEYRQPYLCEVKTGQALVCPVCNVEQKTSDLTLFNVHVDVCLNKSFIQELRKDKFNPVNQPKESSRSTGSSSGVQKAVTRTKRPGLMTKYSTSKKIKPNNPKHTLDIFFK
#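 Inhibition of 10 nM Pol kappa is measured by a fluorescent read-out at 0 and 10 min following addition of 50 nM substrate (final), with a 15-min room-temperature compound preincubation.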
# * hit, by the source's call; ? = inconclusive; nt = no result given; ! = a repeat was not active; [ ] = dose if it differs, or a comment. Unless noted, the call rests on the fitted dose curve; in most records, active means well fitted curve in the direction sought with a large enough effect; inconclusive means small, poorly fitted or top-dose-only effect, or another doubt; inactive means no such curve, though single readings can be large; an effect the other way counts as inactive or inconclusive.
SMILES,PI5P4Ka inh,Pol iota inh,WRN inhibitor,POLH inh,POLB inh,POLK inh
COc1cc(CNC(=O)c2ccc3c(c2)c(C)c(C)n3Cc2cccc(C)c2)cc(OC)c1OC,nt,11%,nt,-19%,-2%,-20%
O=C(CSc1nccn1-c1cccc(Cl)c1)Nc1cccc(C(F)(F)F)c1,nt,1%,nt,-26%,-19%,0%[60.1 µM]
O=C(/C=C/c1ccc(Br)o1)OCc1nc2ccsc2c(=O)[nH]1,-67*,10µM*,14µM*,0.79µM*,nt,10µM*
Cc1ccc2nc3c(cc2c1)CN(Cc1ccco1)C(=NCC1CCCO1)S3 (centres undefined),-19,8%,-1%,-6%,-3%,1%
O=C(O)c1cccc(N/N=C/c2ccc(F)c(F)c2)c1,-12,110%,-2%,-3%,-24%,-3%
O=c1/c(=C\c2cccnc2)sc2nc3ccccc3n12,-1,-9%,-2%,-11%,-1%,-2%
O=[N+]([O-])c1ccc(Cl)c(S(=O)(=O)Nc2ccc(-c3ccc(N4CCCC4)nn3)cc2)c1,-29,?,-6%[11.6 µM],45µM*,nt,-9%
C[n+]1c2n(c3ccccc31)N=C(c1ccc(Br)cc1)CS2,nt,25µM*,-14%,-9%,1%,-7%
O=C(Nc1ccccn1)C(=O)Nc1ccccn1,-20,19%,-12%,7%,-11%,11%
CCOC(=O)C(=CNc1ccc(Cl)cn1)C(=O)OCC,-6,-7%[58.9 µM],1%,-13%,-4%,-10%
CCOC(=O)c1sc(NC(=O)C(C)C)c(C#N)c1C,-68*,?,?,-13%,17%,-7%
CCOC(=O)c1cccc(NC(=O)c2cc3c(=O)n(Cc4ccccc4)ccc3nc2C)c1,nt,-22%,nt,-14%,2%,0%
Oc1ccc(N=Cc2ccc(OCc3ccccc3)cc2)cc1,?,?,-19%,22µM*,2%,-22%
O=C(Cn1cnnn1)OCC(=O)c1ccc(Cl)s1,-66*,?,-9%[11.6 µM],14µM*,22µM*,?
S=C1NC2(CCCCC2)NN1c1ccccc1,-10,47%,2%,-6%,-2%,-2%
COCCN1C=C2C(=O)C(C)(OC(=O)CCC(=O)OC)C(=O)C=C2C=C1C1CC1 (centres undefined),1,47%,10%,-3%,21%,-11%
O=C(N/N=C/c1ccc([N+](=O)[O-])o1)c1cc(-c2ccncc2)nc2ccccc12,nt,?,-11%[57.1 µM],89µM*,?,?
O=C(N=Nc1c(O)[nH]c2ccc(F)cc12)c1ccc(NS(=O)(=O)c2cccs2)cc1,-15,20%,0%,?,nt,-8%
COc1ccc(C(=O)Oc2ccc(/C=N/Nc3ccc(Cl)c(C(=O)O)c3)cc2OC)cc1,2,9%,-20%,79µM*,?,-28%
O=C1NC(=S)SC1=Cc1ccc2c(c1)OCO2,-78*,21%,-10%,-4%,nt,-4%
Cc1ccc(/C=C(\CCC(=O)O)c2nc3ccccc3s2)cc1[N+](=O)[O-],-11,4%,-19%,-11%,3%,-15%
CCc1c(C)c2ccc(OC(C)C(=O)NC(Cc3c[nH]c4ccc(O)cc34)C(=O)O)c(C)c2oc1=O (centres undefined),-4,?,-5%,50µM*,36%,-20%
CN(C)c1ccc(/C=C/c2c(F)cnc3ccccc23)cc1,nt,16%,nt,nt,nt,-9%
Oc1c(Br)cc(/C=N/n2c(-c3ccccc3)n[nH]c2=S)cc1Br,-92*,164%,?,-14%,-9%,-11%
CCOc1ccc(C(=O)C2CCN(CC(=O)Nc3nccs3)CC2)cc1,1,31%,7%,-10%,-3%,-2%
SMILES,PI5P4Ka inh,Pol iota inh,WRN inhibitor,POLH inh,POLB inh,POLK inh
COc1ccc(Nc2nc3[nH]c(=O)cc(O)c3s2)cc1,?,84%,-5%,-19%,45µM*,6%
CN(C)c1ccc(N=Cc2cccc3ccccc23)cc1,nt,15%,nt,nt,nt,-26%
O=c1[nH]c(=S)[nH]c2sc3c(c12)CCCCCC3,-60*,66%,-4%,-15%,-7%,0%
O=C(c1cccs1)N1CCCc2cc(NS(=O)(=O)c3cc(F)ccc3F)ccc21,nt,?,nt,-17%,-5%,-13%[60.1 µM]
Cc1ccc2nc(COc3ccccc3NC(=O)COc3ccccc3Cl)cc(=O)n2c1,nt,?,nt,-10%,5%,-12%[60.1 µM]
O=C(CBr)c1ccc(Oc2ccc(C(=O)C[n+]3cccc(Br)c3)cc2)cc1,nt,79µM*,nt,nt,nt,0%
O=C(Nc1ccc(N2CCOCC2)cc1)c1ccc2nc(-c3ccco3)c(-c3ccco3)nc2c1,nt,-5%,-9%,-14%,0%,-25%
COc1cc(/C=N/NC(=O)C2=NNC(=O)C2C)ccc1O (centres undefined),1,6%,-11%,-12%,5%,-3%
Cc1c(OCC(=O)NC(Cc2ccc(Cl)cc2)C(=O)O)ccc2c1oc(=O)c1ccccc12 (centres undefined),0,5%,0%[11.6 µM],50µM*,0%,-17%
Cc1ccc(C2=NN(C(=O)CSc3nc4ncc(Cl)cc4[nH]3)C(c3ccco3)C2)cc1 (centres undefined),0,43%,-4%,-4%,?,-10%
CCOC(=O)N1CCN(C(=O)CSCc2nc(-c3ccccc3F)oc2C)CC1,0,89µM*,2%,-8%,30%,-4%
COc1cc(Cl)cc(C(c2c(C(=O)O)[nH]c3ccccc23)c2c(C(=O)O)[nH]c3ccccc23)c1O,-5,?,-8%[11.6 µM],?,89µM*,?
CCn1c(SCC(=O)Nc2cc(C)ccc2F)nnc1-c1ccccc1O,nt,35%,nt,-15%,14%,7%
CS(=O)(=O)c1ccc(Cl)c(NC(=O)C2CC(=O)N(Cc3ccco3)C2)c1 (centres undefined),1,79µM*,1%[11.6 µM],-26%,nt,?
Cc1ccc2cccc(S(=O)(=O)Nc3ccc4c(c3)OCO4)c2n1,nt,?,-9%[11.6 µM],?,45µM*,-24%
Cc1ccc(-c2[nH]c3cc(C(=O)NCCCn4ccnc4)ccc3c(=O)c2O)cc1,-4,79µM*,-22%,-9%,0%,-4%
COc1cc(/C=N/NC(=O)c2ccc3nc[nH]c3c2)cc(OC)c1OC,-12,16µM*,-15%,?,7.1µM*,?
O=C1CCCN2N=C(SCC(=O)Nc3nccs3)SC2=N1,-21,?,?,79µM*,32µM*,-8%
